# Experimental data taken from PubChem BioAssay (NCATS).
# Records with an inconclusive call do not appear. A number with no mark means an inactive call. The source made the active and inactive calls. Calls come from the whole dose curve; as a rule, active = well fitted inhibition curve with a large enough effect; inconclusive = small, poorly fitted or top-dose-only effect; inactive = flat fitted curve, though single readings scatter.
# Assay: qHTS profiling for inhibitors of Plasmodium falciparum proliferation (AID 504749); note: nearly all actives have a fitted effect of over 60% in size;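 for activity, negative = inhibition: 0% = DMSO vehicle and full inhibition = artemisinin control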
# Conditions: P. falciparum in erythrocytes, SYBR Green DNA, 72 h; at 28.7 µM (top of the series); parasite line A
# Source text: NIH National Institute of Allergy and Infectious Diseases [NIAID] NIH Chemical Genomics Center [NCGC] MLPCN Grant: None Assay Provider: Xinzhuan Su, NIAID NCGC Assay Overview: Plasmodium falciparum is a virulent malarial parasite that kills 1-2 million people worldwide each year. Transmitted by mosquitoes, the sporozoite form of the parasite enters the blood stream to infect hepatocytes, where they become merozoites that infect red blood cells (erythrocytes). Within erythrocytes, merozoites begin a […] cycle of growth and division, after which the parasite is released to infect new red blood cells. Gametocytes, which form within erythrocytes as well, circulate in the bloodstream and are ingested by the mosquito, thereby completing the life cycle. To profile malarial isolates for differential chemical responses and to identify inhibitors of malarial growth, an assay that measures P. falciparum growth and replication within erythrocytes was employed. This assay uses a DNA binding fluorescent dye (SYBR Green) to detect parasite DNA following cell lysis. Because mature erythrocytes lack DNA, only Plasmodium-derived DNA is detected.
# NCGC Assay Protocol Summary: The SYBR Green viability assay was adapted from a method described previously (Plouffe et al., 2008). For screening 3 ul culture medium was dispensed into 1536 well black clear bottom plates (Aurora Biotechnologies) using a Multidrop Combi (Thermo Fisher Scientific Inc.), 23 nL compounds in DMSO were added by a pin tool (Kalypsys), and 5 ul of erythrocytes infected with P. falciparum (0.3% parasitemia, 2.5% hematocrit final concentration) were added. The plates were incubated at 37 C in a humidified incubator in 5% CO2 for 72 h, and 2 ul lysis buffer (20 mM Tris HCl, 10 mM EDTA, 0.16% saponin, 1.6% triton X, 10X SYBR Green I supplied as 10,000X […] by Invitrogen) was added to each well. The plates were mixed for 25 sec with gentle shaking and incubated overnight at room temperature in the dark. The following morning, fluorescence intensity at 485(14) nm excitation and 535(25) nm emission wavelengths was measured on an EnVision (Perkin Elmer) plate reader. Plate reads were normalized relative to the control inhibitor (0.29 uM artemisinin) and vehicle (DMSO) wells present on each plate and then corrected by an algorithm using vehicle-only control plates at the beginning and end of the compound plate stack.
# Potency is the fitted concentration of half-maximal effect.
row,SMILES,"activity, negative = inhibition [%]"
1,C[N+]1([O-])[C@H]2CC[C@H]1CC(OC(=O)[C@@H](CO)c1ccccc1)C2 (some centres not stated),6.57
2,C[N+]1(C)C2CC[C@H]1CC(OC(=O)[C@@H](CO)c1ccccc1)C2 (some centres not stated),0.517
3,O=C1C[C@@H]2OCC=C3CN4CC[C@]56c7ccccc7N1[C@@H]5[C@@H]2[C@H]3C[C@H]46 (tested in a mixture with another compound),-29.7
4,C[C@@H]1O[C@@H](O[C@H]2C[C@@H](O)[C@@]3(CO)[C@H]4[C@H](O)C[C@]5(C)[C@@H](C6=CC(=O)OC6)CC[C@]5(O)[C@H]4CC[C@@]3(O)C2)[C@@H](O)[C@H](O)[C@H]1O,-4.19
5,C[C@@H](Cc1ccc(O)cc1)NC[C@@H](O)c1cc(O)cc(O)c1,13.4

# Same assay, conditions: P. falciparum in erythrocytes, SYBR Green DNA, 72 h; at 28.7 µM (top of the series); parasite line B
row,SMILES,"activity, negative = inhibition [%]"
1,C[N+]1([O-])[C@H]2CC[C@H]1CC(OC(=O)[C@@H](CO)c1ccccc1)C2 (some centres not stated),-2.12
2,C[N+]1(C)C2CC[C@H]1CC(OC(=O)[C@@H](CO)c1ccccc1)C2 (some centres not stated),-9.85
3,O=C1C[C@@H]2OCC=C3CN4CC[C@]56c7ccccc7N1[C@@H]5[C@@H]2[C@H]3C[C@H]46 (tested in a mixture with another compound),-15.1
4,C[C@@H]1O[C@@H](O[C@H]2C[C@@H](O)[C@@]3(CO)[C@H]4[C@H](O)C[C@]5(C)[C@@H](C6=CC(=O)OC6)CC[C@]5(O)[C@H]4CC[C@@]3(O)C2)[C@@H](O)[C@H](O)[C@H]1O,10.7
5,C[C@@H](Cc1ccc(O)cc1)NC[C@@H](O)c1cc(O)cc(O)c1,5.16

# Same assay, conditions: P. falciparum in erythrocytes, SYBR Green DNA, 72 h; parasite line A
row,SMILES,Potency
1,C=C[C@@H]1CN2CC[C@H]1C[C@H]2[C@H](O)c1ccnc2ccccc12,89.1 nM (active)

# Same assay, conditions: P. falciparum in erythrocytes, SYBR Green DNA, 72 h; parasite line B
row,SMILES,Potency
1,C=C[C@@H]1CN2CC[C@H]1C[C@H]2[C@H](O)c1ccnc2ccccc12,100 nM (active)
